Data published in PubChem BioAssay.
Unmarked numbers belong to inactive results. For part of these data: Entries with a potency or affinity are not part of this list. The source made the active and inactive calls. Unless noted, the rule behind the calls is not given here.

Experiments:
[1] = antimalarial activity against Dd2 strain (AID 2302;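 active = growth inhibition above 50% at the single 2 µM test dose, taken to imply half-maximal potency below 2 µM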;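 note: 0% = DMSO untreated growth and 100% = chloroquine plus artemisinin killed control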); settings: P. falciparum Dd2 in RBCs, LDH growth readout, 72 h; at 2 µM; hits give high values
[2] = human hepatoma cell viability loss – ATP luminescence, cytotoxicity control for P. falciparum antimalarial project, primary screen (AID 2303;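 active = inhibition above 50%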;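 note: 0% = DMSO wells and 100% = digitonin-killed cells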); settings: HepG2 viability, 24-48 h, at 10 µM, hits give high values
[3] = molecular target: L-lactate dehydrogenase (Plasmodium falciparum (isolate CDC / Honduras)) (UniProt Q27743); assay: PfLDH activity inhibition – cell lysate, 3D7 strain, counter-screen for P. falciparum growth inhibition project (AID 2304);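 note: 0% = vehicle and 100% = reference inhibitor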; settings: P. falciparum 3D7 crude extract, LDH APAD/NBT absorbance; at 2 µM; hits give high values
[4] = inhibition of 3D7 malaria parasite growth – strain 3D7 (AID 2306);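 note: 0% = DMSO wells and 100% = chloroquine plus artemisinin control wells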; settings: P. falciparum 3D7 erythrocytic growth, LDH absorbance, 72 h; at 2 µM; hits give high values
[5] = molecular target: Calcium-dependent protein kinase 1 (Plasmodium falciparum (isolate 3D7)) (UniProt P62344); assay: PfCDPK1 kinase inhibitors, biochemical, TCAMS library (AID 1159585; cut-off not given, nearly all actives have IC50 up to about 0.98 µM;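 note: inhibitors leave more ATP so luminescence rises with inhibition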); settings: recombinant PfCDPK1, Kinase-Glo ATP depletion luminescence
[6] = molecular target: Plasmodium falciparum protein kinase 6 (PK6, PF3D7_1337100) (UniProt Q8IDW1); assay: PfPK6 kinase inhibitors, biochemical, TCAMS library (AID 1159586); settings: recombinant PfPK6, Kinase-Glo ATP depletion luminescence
[7] = molecular target: Protein kinase 7 (PK7), Plasmodium falciparum 3D7 (PF3D7_0213400) (UniProt Q7YTF7); assay: inhibition of Plasmodium PK7 catalytic activity – biochemical, TCAMS antimalarial set, Kinase-Glo luminescence (AID 1159587); settings: recombinant PfPK7, Kinase-Glo ATP depletion luminescence
[8] = molecular target: Calcium-dependent protein kinase 4 (Plasmodium falciparum (isolate 3D7)) (UniProt Q8IBS5); assay: PfCDPK4 kinase inhibitors, biochemical, TCAMS library (AID 1159588; cut-off not given, nearly all actives have IC50 up to about 0.91 µM); settings: recombinant PfCDPK4, Kinase-Glo ATP depletion luminescence
Chain of Calcium-dependent protein kinase 4 (Plasmodium falciparum (isolate 3D7)) (Q8IBS5 whole entry, looked up): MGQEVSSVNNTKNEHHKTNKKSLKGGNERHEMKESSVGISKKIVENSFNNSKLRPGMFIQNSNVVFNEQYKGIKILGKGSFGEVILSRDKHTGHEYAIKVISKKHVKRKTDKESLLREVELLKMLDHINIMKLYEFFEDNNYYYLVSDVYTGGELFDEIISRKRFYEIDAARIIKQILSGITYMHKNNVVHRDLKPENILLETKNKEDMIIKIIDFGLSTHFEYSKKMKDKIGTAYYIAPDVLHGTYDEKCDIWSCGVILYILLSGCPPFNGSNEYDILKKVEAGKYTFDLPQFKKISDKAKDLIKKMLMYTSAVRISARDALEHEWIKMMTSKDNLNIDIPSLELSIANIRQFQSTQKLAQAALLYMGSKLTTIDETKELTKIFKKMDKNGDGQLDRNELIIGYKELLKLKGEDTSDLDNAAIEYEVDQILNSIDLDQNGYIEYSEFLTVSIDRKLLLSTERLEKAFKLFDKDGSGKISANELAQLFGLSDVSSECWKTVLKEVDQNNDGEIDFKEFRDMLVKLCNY

Chain of Plasmodium falciparum protein kinase 6 (PK6, PF3D7_1337100) (Q8IDW1 1-305): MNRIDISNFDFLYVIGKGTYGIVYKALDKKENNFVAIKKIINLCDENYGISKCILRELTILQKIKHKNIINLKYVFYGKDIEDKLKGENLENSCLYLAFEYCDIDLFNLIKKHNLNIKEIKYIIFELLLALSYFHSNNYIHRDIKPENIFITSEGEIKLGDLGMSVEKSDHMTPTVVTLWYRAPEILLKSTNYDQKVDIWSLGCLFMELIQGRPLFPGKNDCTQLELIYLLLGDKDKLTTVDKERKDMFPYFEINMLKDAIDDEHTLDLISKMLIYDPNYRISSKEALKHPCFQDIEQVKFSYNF
Chain of L-lactate dehydrogenase (Plasmodium falciparum (isolate CDC / Honduras)) (Q27743 whole entry, looked up): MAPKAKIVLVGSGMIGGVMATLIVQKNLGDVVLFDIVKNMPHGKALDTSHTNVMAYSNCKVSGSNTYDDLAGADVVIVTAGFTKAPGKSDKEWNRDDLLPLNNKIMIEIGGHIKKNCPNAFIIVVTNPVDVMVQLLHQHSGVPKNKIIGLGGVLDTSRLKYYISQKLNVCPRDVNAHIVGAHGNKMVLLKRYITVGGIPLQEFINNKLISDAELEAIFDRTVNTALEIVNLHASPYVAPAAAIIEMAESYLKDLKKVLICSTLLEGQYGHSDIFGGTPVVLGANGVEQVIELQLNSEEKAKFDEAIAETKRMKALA
Chain of Calcium-dependent protein kinase 1 (Plasmodium falciparum (isolate 3D7)) (P62344 whole entry, looked up): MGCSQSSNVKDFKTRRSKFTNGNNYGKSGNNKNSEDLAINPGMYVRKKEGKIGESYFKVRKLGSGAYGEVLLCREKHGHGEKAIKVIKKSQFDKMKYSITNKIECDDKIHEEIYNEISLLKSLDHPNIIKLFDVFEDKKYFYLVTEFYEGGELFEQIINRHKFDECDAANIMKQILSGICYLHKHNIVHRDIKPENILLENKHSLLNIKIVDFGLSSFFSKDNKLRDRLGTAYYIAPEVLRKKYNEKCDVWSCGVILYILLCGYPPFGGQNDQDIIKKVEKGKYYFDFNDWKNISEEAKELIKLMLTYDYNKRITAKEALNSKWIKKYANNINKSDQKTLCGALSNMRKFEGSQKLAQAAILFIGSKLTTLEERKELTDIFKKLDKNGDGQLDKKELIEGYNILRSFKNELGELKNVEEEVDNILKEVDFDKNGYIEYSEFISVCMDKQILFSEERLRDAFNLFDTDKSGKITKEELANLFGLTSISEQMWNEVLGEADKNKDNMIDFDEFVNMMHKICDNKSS
Chain of Protein kinase 7 (PK7), Plasmodium falciparum 3D7 (PF3D7_0213400) (Q7YTF7 1-343): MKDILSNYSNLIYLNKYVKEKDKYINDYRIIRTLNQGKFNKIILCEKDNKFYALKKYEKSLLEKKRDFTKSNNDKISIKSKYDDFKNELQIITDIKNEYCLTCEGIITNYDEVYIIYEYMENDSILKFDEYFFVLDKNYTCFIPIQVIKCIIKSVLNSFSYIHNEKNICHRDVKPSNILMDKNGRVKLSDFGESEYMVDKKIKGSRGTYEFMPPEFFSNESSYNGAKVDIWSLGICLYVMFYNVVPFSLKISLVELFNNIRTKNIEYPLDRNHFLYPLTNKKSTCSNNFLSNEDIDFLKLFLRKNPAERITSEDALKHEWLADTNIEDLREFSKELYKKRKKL

| SMILES | growth inhibition [1] | inhibition [2] | inhibition [3] [%] | growth inhibition [4] | outcome [5] | outcome [6] | outcome [7] | outcome [8] |
| --- | --- | --- | --- | --- | --- | --- | --- | --- |
| COc1ccc(C2N=C(N)N=C(N)N2c2ccc(Cl)cc2)cc1OC (configuration not stated) | 4% | 4% | -1 | 85% (active) | inactive | inactive | inactive | inactive |
| CN(C)Cc1cccc(-c2cnc(N)c(-c3nc4ccc(S(C)(=O)=O)cc4[nH]3)c2)c1 | 61% (active) | 27% | -2 | 100% (active) | inactive | inactive | inactive | inactive |
| CC(C)Nc1ccc(Nc2ccnc3cc4ccccc4cc23)cc1 | 81% (active) | 37% | -3 | 100% (active) | inactive | inactive | inactive | inactive |
| c1ccc(C2CCC(N3CCC(N4CCCC4)CC3)CC2)cc1 (configuration not stated) | 46% | 9% | -2 | 102% (active) | inactive | inactive | inactive | inactive |
| Clc1ccc2c(NCCc3ccccc3)ccnc2c1 | 99% (active) | 31% | -3 | 93% (active) | inactive | inactive | inactive | inactive |
| Cc1ccc2nc(C)cc(NN=Cc3ccccc3[N+](=O)[O-])c2c1 | 100% (active) | 5% | -1 | 102% (active) | inactive | inactive | inactive | inactive |
| O=C(NCc1ccc(Cl)c(Cl)c1)c1cccc(C2CCCN(Cc3ccc4nc[nH]c4c3)C2)c1 (configuration not stated) | 30% | 3% | 5 | 95% (active) | inactive | inactive | inactive | inactive |
| CC(C)C[C@H](NC(=O)c1cc2ccccc2s1)C(=O)N[C@H]1CCN(Cc2ccc(OCCCN(C)C)c(Cl)c2)C1 | 89% (active) | 83% (active) | 1 | 100% (active) | inactive | inactive | inactive | inactive |
| Cc1cccc2[nH]c(-c3cccc(-c4ccc(NC(=O)NCc5cccc(F)c5)cc4)c3)nc12 | 83% (active) | 40% | -4 | 101% (active) | inactive | inactive | inactive | inactive |
| COc1ccc2nccc([C@@H](O)CN3CCC(NC(=O)C(c4cc5ccccc5s4)N4CCN(c5ccccc5OC)CC4)CC3)c2c1 (some centres not stated) | 88% (active) | 21% | -2 | 100% (active) | inactive | inactive | inactive | inactive |
| COc1c(C2CCN(CCCCNC(=O)c3ccc(-c4ccc(C(=O)C(F)(F)F)cc4)cc3)CC2)ccc2c1CCCC2 | 33% | 99% (active) | -4 | 81% (active) | inactive | inactive | inactive | inactive |
| CCC(CN1C(=O)C(c2ccccc2)(c2ccccc2)N=C1N)c1ccccc1 (configuration not stated) | 98% (active) | 11% | -2 | 98% (active) | inactive | inactive | inactive | inactive |
| O=C(NCCCN(Cc1ccc(F)cc1)c1ccccn1)C(c1cc2ccccc2o1)N1CCN(C(c2ccccc2)c2ccccc2)CC1 (configuration not stated) | 53% (active) | 14% | 1 | 97% (active) | inactive | inactive | inactive | inactive |
| COc1cc2nc(N3CCC(CNC(=O)c4ccc(NC(=O)c5ccc(Cl)cc5)cc4)CC3)nc(N)c2cc1OC | 100% (active) | 98% (active) | 0 | 101% (active) | inactive | inactive | inactive | inactive |
| O=c1cc(NCCCNCc2cc3c(Cl)cccc3s2)[nH]c2ccccc12 | 57% (active) | 6% | -7 | 102% (active) | inactive | inactive | inactive | inactive |
| CN(C(=O)/C=C/c1cc(C(F)(F)F)ccc1F)C1CCN(CCCCCNC(=O)/C=C/c2ccc(Cl)c(Cl)c2)CC1 | 68% (active) | 71% (active) | 3 | 101% (active) | inactive | inactive | inactive | inactive |
| Cc1cnc(C(=O)Nc2cccc(-c3cccc(-c4nc5ccc(F)cc5[nH]4)c3)c2)cn1 | 24% | 25% | -1 | 99% (active) | inactive | inactive | inactive | inactive |
| O=C(NC1CCN(Cc2ccc(O)cc2)CC1)c1ccc(Cl)c(Cl)c1 | 3% | 1% | 4 | 95% (active) | inactive | inactive | inactive | inactive |
| CC(=O)Nc1ccc(S(=O)(=O)N(Cc2cccc(Oc3ccccc3)c2)C2CCN(C/C=C(\C)CCC=C(C)C)CC2)cc1 | 99% (active) | 22% | 0 | 100% (active) | inactive | inactive | inactive | inactive |
| O=S(=O)(Nc1ccc(CCN2CCCCC2CCN2CCCC2)cc1)c1ccc(-c2ccccc2)cc1 (configuration not stated) | 18% | 18% | -1 | 98% (active) | inactive | inactive | inactive | inactive |

| SMILES | growth inhibition [1] | inhibition [2] | inhibition [3] [%] | growth inhibition [4] | outcome [5] | outcome [6] | outcome [7] | outcome [8] |
| --- | --- | --- | --- | --- | --- | --- | --- | --- |
| Cc1[nH]c(C)c(-c2cc3ccccc3o2)c(=O)c1Cl | 13% | 1% | -2 | 92% (active) | inactive | inactive | inactive | inactive |
| CCCC(CNCc1cccc(C)c1)CNc1cc(=O)c2ccccc2[nH]1 (configuration not stated) | 89% (active) | -2% | -7 | 99% (active) | inactive | inactive | inactive | inactive |
| CN(C)CCN1CCN(CCCN2c3ccccc3Sc3ccc(C(F)(F)F)cc32)CC1 | 61% (active) | 98% (active) | -2 | 99% (active) | inactive | inactive | inactive | inactive |
| CC(C)(C)Nc1nc(Nc2cccc([N+](=O)[O-])c2)nc(-n2ccnc2)n1 | 41% | 10% | -9 | 98% (active) | inactive | inactive | inactive | inactive |
| O=C(NCCCCCN1CCC(c2c[nH]c3ccccc23)CC1)c1ccc(Cl)c(Cl)c1 | 10% | 48% | -2 | 85% (active) | inactive | inactive | inactive | inactive |
| O=C(CNC1CCCCC1)Nc1cccc(C(=O)Nc2cccc(C(F)(F)F)c2)c1 | 80% (active) | 17% | -6 | 93% (active) | inactive | inactive | inactive | inactive |
| CCN(CCCN1CCCCC1)c1cc(C)nc(Nc2cc(Cl)cc(Cl)c2)n1 | 99% (active) | 34% | -3 | 100% (active) | inactive | inactive | inactive | inactive |
| CCOc1c(Br)cc(Br)cc1CNCCCCNc1nc2ccccc2[nH]1 | 37% | 25% | -4 | 101% (active) | inactive | inactive | inactive | inactive |
| COc1cc2ncnc(Nc3ccc(OCc4ccccc4)c(C(F)(F)F)c3)c2cc1OC | 78% (active) | 8% | 3 | 101% (active) | inactive | inactive | inactive | inactive |
| N#Cc1cc(C(=O)c2cc(Br)ccc2O)cn(-c2cc(Cl)cc(Cl)c2)c1=O | 35% | 42% | -5 | 98% (active) | inactive | inactive | inactive | inactive |
| COC(=O)c1cccc(C#CCCOCCCCCCNC[C@H](O)c2cc(Cl)c(N)c(Cl)c2)c1 | 88% (active) | 12% | -3 | 97% (active) | inactive | inactive | inactive | inactive |
| Nc1nc(N)c2c(ccc3c2ccn3C2C=CCCC2)n1 (configuration not stated) | 65% (active) | 68% (active) | -2 | 94% (active) | inactive | inactive | inactive | inactive |
| O=C(Cn1c(CCc2cccc(F)c2F)nc(=O)c2cccnc21)N(Cc1ccc(-c2ccc(C(F)(F)F)cc2)cc1)C1CCN(C2CCSCC2)CC1 | 63% (active) | 49% | 3 | 101% (active) | inactive | inactive | inactive | inactive |
| CCOc1cc(Cl)c(C(C)NC(=O)c2cccc(OC)c2)cc1OCC (configuration not stated) | 92% (active) | 29% | 6 | 98% (active) | inactive | inactive | inactive | inactive |
| CC1CCCC(NC(=O)CCOc2ccccc2)C1 (configuration not stated) | 32% | -14% | -2 | 96% (active) | inactive | inactive | inactive | inactive |
| Cc1nc(N)nc(N)c1CCCOc1ccccc1Cl | 5% | 40% | -1 | 98% (active) | inactive | inactive | inactive | inactive |
| CCCCCN1CCCC(CNS(=O)(=O)c2ccc(C(=O)Nc3ccc(C(F)(F)F)cc3)cc2)C1 (configuration not stated) | -9% | 51% (active) | -2 | 94% (active) | inactive | inactive | inactive | inactive |
| CCC(=Cc1cccc([N+](=O)[O-])c1)C(=O)NCC1CCN(c2nc(N)c3cc(OC)c(OC)cc3n2)CC1 | 62% (active) | 25% | 6 | 101% (active) | inactive | inactive | inactive | inactive |
| CC(=O)Nc1ccc(CNCCc2ccc(NC(=O)c3cc(Cl)cc(Cl)c3)cc2)cc1 | 31% | 10% | -1 | 102% (active) | inactive | inactive | inactive | inactive |
